Records with an inconclusive call do not appear. Where a call stands in place of a potency, no number is given. The source made the active and inactive calls. Calls come from the whole dose curve; as a rule, active = well fitted cell-killing curve with a large enough effect in the repeat runs; inconclusive = weak or mixed curves, or effect the other way; inactive = flat fitted curve, though single readings scatter.

The experiment is described as follows: qHTS RealTime-Glo MT Cell Viability Assay in HepG2 cells - 0 hour (AID 1224889). Note: nearly all actives have a fitted effect of over 50% in size. Particulars: RealTime-Glo luminescence; series mostly up to 76.8 µM. In outline: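 qHTS, HepG2, 600 cells/well, RealTime-Glo (NanoLuc + prosubstrate) added with cells; 5 h preincubation; DMSO compound addition; 37 C; luminescence at 0/8/16/24/32/40 h.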
(In general: qHTS replaces the single test concentration by a dilution series.)
For `CCOc1ncc(F)c(=O)[nH]1`, the Potency result was “inactive”.

On to `CC(O)Cn1cnc2c1c(=O)n(C)c(=O)n2C` (stereo not drawn), for which the Potency result is “inactive”.

Regarding `CCCCCCCC/C=C/C(=O)O`, the Potency result is “inactive”.

`Nc1ccn([C@H]2CS[C@@H](CO)O2)c(=O)n1`: the Potency entry was “inactive”.

As to `CNc1c2c(nn1C)CCCC2`, the Potency entry is “inactive”.

Regarding `CN=C(N)NC(=O)Nc1c(C)cccc1C`, the Potency entry was “inactive”.

For `O=S(=O)(O)CO`, the Potency entry was “inactive”.

Take `CSSc1ccoc1C`: the Potency result is “inactive”.

On to `CC(C)N=C=NC(C)C`, for which the Potency entry is “inactive”.

Take `CC(=O)N[C@@H](Cc1ccc(O)cc1)C(=O)O`: the Potency entry was “inactive”.

On to `CC(=O)Oc1cccc(O)c1`, for which the Potency result is “inactive”.

`C=CC(=O)NC(C)C`: the Potency entry is “inactive”.

Regarding `CC(C)C1CCC(C(=O)N[C@H](Cc2ccccc2)C(=O)O)CC1` (stereo partly drawn), the Potency result is “inactive”.

`CC(C)(O)CCc1ccccc1`: the Potency entry was “inactive”.

As for `Cc1cc(CCC(=O)OCCOCCOCCOC(=O)CCc2cc(C)c(O)c(C(C)(C)C)c2)cc(C(C)(C)C)c1O`, the Potency entry is “inactive”.

Consider `O=C(O)CCS`, for which the Potency entry was “inactive”.

For `C[C@H](CS)C(=O)N1CCC[C@H]1C(=O)O`, the Potency entry is “inactive”.

As for `Cc1cc([N+](=O)[O-])ccc1N`, the Potency result is “inactive”.

For `CC[C@H]1OC(=O)[C@H](C)[C@@H](O[C@H]2C[C@@](C)(OC)[C@@H](O)[C@H](C)O2)[C@H](C)[C@@H](O[C@@H]2O[C@H](C)C[C@H](N(C)C)[C@H]2O)[C@](C)(O)C[C@@H](C)CN(C)[C@H](C)[C@@H](O)[C@]1(C)O`, the Potency result is “inactive”.

In the case of `CC(=O)NNC(C)=O`, the Potency entry is “inactive”.

For the compound `CC[C@H]1OC(=O)[C@H](C)[C@@H](O[C@H]2C[C@@](C)(OC)[C@@H](O)[C@H](C)O2)[C@H](C)[C@@H](O[C@@H]2O[C@H](C)C[C@H](N(C)C)[C@H]2O)[C@](C)(O)C[C@@H](C)/C(=N\OCOCCOC)[C@H](C)[C@@H](O)[C@]1(C)O`, the Potency result was “inactive”.

As to `Cc1ccc(NC(=O)N(C)C)cc1NC(=O)N(C)C`, the Potency entry is “inactive”.

Turning to `CC[C@@H](CO)NCCN[C@@H](CC)CO`, the Potency result is “inactive”.
